Screens as filed in PubChem.
Bim-Mcl-1 – human Bim-Mcl-1 interaction inhibition; Bead-based flow cytometry, Bim peptide-Mcl-1 binding; inhibition, % at 10 µM; 190,000 compounds, 0.1% hits; in the data active = inhibition above about 40%;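 also: 0% = no compound tracer wells and 100% = peptide blocker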
Target sequence (Q07820 whole entry, looked up): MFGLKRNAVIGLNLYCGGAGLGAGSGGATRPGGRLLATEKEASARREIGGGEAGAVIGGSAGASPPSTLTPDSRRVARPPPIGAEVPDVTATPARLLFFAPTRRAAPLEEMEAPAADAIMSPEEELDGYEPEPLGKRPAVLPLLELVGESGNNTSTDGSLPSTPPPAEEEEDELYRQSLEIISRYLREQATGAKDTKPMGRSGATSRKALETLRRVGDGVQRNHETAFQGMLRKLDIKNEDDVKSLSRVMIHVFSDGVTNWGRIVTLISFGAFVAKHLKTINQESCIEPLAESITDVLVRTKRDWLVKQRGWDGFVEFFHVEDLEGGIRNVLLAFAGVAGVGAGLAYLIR
14-3-3 Bad inh – disrupts binding of bovine 14-3-3 zeta to phospho-Bad peptide. P63103. TR-FRET 14-3-3zeta/Dy647-pBad peptide displacement, 1 h. inhibition, % at 21.7 µM. 220,000 compounds, 0.71% hits. AID 781;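 active = inhibition above about 70%, limit read from the data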;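 also: 0% = full 14-3-3 plus peptide FRET controls and 100% = background without 14-3-3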
Target sequence (P63103 whole entry, looked up): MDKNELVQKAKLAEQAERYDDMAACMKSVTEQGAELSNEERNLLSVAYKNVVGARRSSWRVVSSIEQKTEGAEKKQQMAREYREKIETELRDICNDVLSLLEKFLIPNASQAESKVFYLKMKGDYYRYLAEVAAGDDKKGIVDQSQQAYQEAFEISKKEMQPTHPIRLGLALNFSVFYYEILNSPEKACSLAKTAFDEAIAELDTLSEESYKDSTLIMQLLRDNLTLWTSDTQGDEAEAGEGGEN
Mcl1-Bid inh – Mcl-1/Bid interaction inhibition; Q07820; TR-FRET Mcl-1/Bid-Dy647 peptide binding, 1536-well; inhibition, % at 21.7 µM; 220,000 compounds, 0.97% hits; AID 1021;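 active = compounds that cut the binding signal by more than half at the single screening dose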;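 also: His-tagged Mcl-1 with europium anti-His antibody binding Bid BH3 peptide; 0% = Mcl-1 plus peptide wells and 100% = peptide-only wells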
Hck Nef HTS – human Hck-Nef kinase inhibition | P08631 | Recombinant Hck-YEEI plus Nef, Z-Lyte FRET kinase assay | inhibition, % at 20 µM | 220,000 compounds, 0.68% hits | AID 463187;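 active = Hck-Nef kinase inhibition above about 50%, limit read from the data; inactive = inhibition below that limit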;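 also: 0% = DMSO with Hck plus Nef and 100% = Hck alone without Nef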
Mcl1 Noxa PPI – Mcl-1/Noxa interaction inhibition | Q07820 | TR-FRET Mcl-1/Noxa peptide binding, 2 h | inhibition, % at 21.7 µM | 220,000 compounds, 1.5% hits | AID 1022;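 active = compounds that cut the protein-peptide binding signal by more than 50% relative to plate controls in a single-dose test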;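 also: His-tagged Mcl-1 with rhodamine Noxa BH3 peptide and terbium anti-His antibody; 0% = Mcl-1 plus Noxa peptide wells and 100% = peptide-only wells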
eIF4E-4G inh – eIF4E/eIF4G interaction inhibition in translation initiation. inhibition, % at 21.7 µM. TR-FRET eIF4E-eIF4GI(517-606) binding, 2 h. 220,000 compounds, 0.37% hits. AID 782;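 active = inhibition above about 30%, limit read from the data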;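 also: 0% = full FRET control wells and 100% = background wells lacking eIF4GI fragment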
* hit, by the source's call; · = no result shown; [ ] = another dose, or the depositor's remark. Rows were chosen to be rich in hits. Some 3.5% of all compounds tested hit in one or more screens of this group.

SMILES	Bim-Mcl-1	14-3-3 Bad inh	Mcl1-Bid inh	Hck Nef HTS	Mcl1 Noxa PPI	eIF4E-4G inh
COc1ccccc1-c1nnc(SC/C(O)=C(\C#N)c2nc3ccccc3[nH]2)n1C1CCCCC1	-6	4	-44	2	-47	1
COc1ccc(C(=O)NCc2nnc(SCC(=O)Nc3ccc4c(c3)OCO4)o2)cc1	-1	-18	-8	25	0	-4
CN(C)c1ccc(Sc2nnc(NC(=O)Nc3ccc(Cl)cc3Cl)s2)cc1	-6	16	18	6	89*	3
CCn1cc(C(=O)NCc2ccco2)c(=O)c2cc(S(=O)(=O)N3CCCCCC3)ccc21	0	2	-13	1	12	2
CCOC(=O)c1sc2nc(Cc3ccc(Cl)cc3)[nH]c(=S)c2c1C	-4	-4	-23	14	6	-1
CC(C)CCNC(=O)C12CN(Cc3ccccc3)CC1C(c1ccc([N+](=O)[O-])cc1)=NO2 (stereo unspecified)	1	49	23	1	25	-4
CC1CCCN(C(=S)Nc2ccc3nc4n(c(=O)c3c2)CCCCC4)C1 (stereo unspecified)	-3	-2	97*	7	5	0
COc1cc(/C=C2/SC(N)=NC2=O)ccc1Oc1ccc([N+](=O)[O-])cc1[N+](=O)[O-]	-4	47	67*	22	60*	2
COc1ccc2nc(NC(C)=O)sc2c1	0	6	-7	-1	-7	0
CC(Oc1ccc(Cl)cc1Cl)C(=O)N(C)c1ccccc1 (stereo unspecified)	0	-6	94*	19	16	0
Cc1cc(/C=C2\SC(=S)NC2=O)c(C)n1-c1ccccc1	·	-1	-49	53*	42	-1
COc1ccc(CNC(=O)c2cc(-c3ccncc3)nc3c(C)cc(C)cc23)cc1OC	0	46	25	2	41	-2
CCOC(=O)c1ccc(N2NC(=O)/C(=C/c3ccc(OC(=O)c4ccco4)c(OC)c3)C2=O)cc1	9	2	-43	21	56*	-3
O=C(CCSc1ccc(Cl)cc1)Nc1cccnc1	1	-9	-4	-2	23	0
COc1cc(/C=N/NC(=O)c2cc(-c3ccc4c(c3)OCO4)n[nH]2)ccc1O	9	2	1	3	55*	0
CNc1ccc2nnc(C(F)(F)C(F)(F)C(F)(F)F)n2n1	0	-9	-6	22	-4	-2
COc1cccc(C(Nc2ccccn2)c2oc(CO)cc(=O)c2O)c1 (stereo unspecified)	0	-12	27	-8	74*	7
Cc1ccccc1NS(=O)(=O)c1ccc2[nH]cc(C(=O)N(C)Cc3ccco3)c(=O)c2c1	-3	40	51*	0	11	5
CCN(Cc1nc2ccccc2c(=O)[nH]1)Cc1nc2ccsc2c(=O)[nH]1	0	-14	-75	1	-66	-2
COc1cc2nc(CN3CCC(C(O)(c4ccccc4)c4ccccc4)CC3)[nH]c(=O)c2cc1OC	0	-4	-24	-5	7	0
COc1ccc(OC)c(Nc2nc(-c3cccc([N+](=O)[O-])c3)nc3ccccc23)c1	0	13	70*	24	38	-27
COC(=O)c1cc(NC(=O)Cn2c(=O)cnc3ccccc32)cc(C(=O)OC)c1	1	20	62*	22	27	-34
COc1cc(C(=O)Nc2nc3ccc4nc(C)sc4c3s2)cc(OC)c1OC	-3	8	4	2	12	-4
CC(/C=C1\SC(=S)N(C(C(=O)O)c2ccccc2)C1=O)=C\c1ccccc1 (stereo unspecified)	·	11	31	75*	19	2
Cc1nc2ccc(S(=O)(=O)N(C)CC(=O)Nc3ccccc3F)cc2s1	-3	-8	-27	12	15	-2
SMILES	Bim-Mcl-1	14-3-3 Bad inh	Mcl1-Bid inh	Hck Nef HTS	Mcl1 Noxa PPI	eIF4E-4G inh
COc1cccc(OC)c1C(=O)N1CCN(Cc2ccccc2C(F)(F)F)CC1	-5	84*	43	-1	26	-5
C=CCn1cc(C(=O)NCc2ccco2)c(=O)c2cc(S(=O)(=O)N3CCCCCC3)ccc21	-1	-11	91*	3	1	-6
COc1ccc(/C=C(\C#N)C(=O)OCC(=O)NCc2ccc(Cl)cc2)cc1	-2	34	11	3	14	-2
C=CCn1c(SCC(=O)Nc2ccc(-c3nc4ccc(C)cc4s3)cc2)nnc1-c1ccncc1	-11	32	-20	9	63*	12
COc1ccc(N)c2c1OCCC2=O	-2	-5	-64	0	57*	-1
CCN(CC)CC(C)OC(=O)c1cc(OC)c(OC)c(OC)c1 (stereo unspecified)	-1	9	51*	4	4	-9
O=[N+]([O-])c1ccc(-c2cn(-c3ccc(Cl)cc3)c(=S)[nH]2)cc1	13	26	68*	4	90*	6
Cc1[nH]c2ccccc2c1/C=N/Nc1ccc([N+](=O)[O-])cc1	-20	-6	-55	5	75*	3
CCC(c1nnnn1CCOC)N1CCN(Cc2ccccc2OC)CC1 (stereo unspecified)	-3	88*	38	0	24	-2
COc1ccccc1-c1nc(SCC(=O)N(C)c2ccccc2)c2c(=O)n(C)c(=O)n(C)c2n1	0	5	57*	10	35	8
COC(=O)[C@@H](NC(=O)Nc1cccc(Br)c1)C(C)C	-1	-5	-6	2	14	5
COC1=C/C(=C/c2c(N)n3nc(-c4ccc(C)cc4)sc3nc2=O)C=CC1=O	3	72*	27	-8	84*	22
Cc1ccc(S(=O)(=O)NC(=O)N(C)C2CCCCC2)cc1	·	-16	-9	9	10	-4
O=C(O)C(Cc1c[nH]c2ccccc12)N1C(=O)c2ccccc2C1=O (stereo unspecified)	·	-9	-98	-9	28	-4
CN1C(=O)/C(=C2\SC(=S)N(CCCCCC(=O)O)C2=O)c2ccccc21	·	62	96*	40	113*	26
CN(C)CCCn1c(SCC(=O)N2c3ccccc3Sc3ccccc32)nc2ccccc2c1=O	-3	-13	-12	1	13	13
O=C(/C=C/c1cccc([N+](=O)[O-])c1)NC(=S)Nc1ccccc1C(=O)O	0	-8	-16	33	14	-1
COCCn1c(SCC(=O)Nc2ccc(C)cc2C)nc2c(oc3ccccc32)c1=O	0	5	39	3	-14	-2
CCOc1ccccc1C(=O)Nc1nn[nH]n1	2	5	2	-13	1	2
CCOc1ccc(N2C(=O)c3cccnc3C2Nc2ccc(F)cc2)cc1 (stereo unspecified)	0	-6	84*	1	19	-3
COc1ccc(CNC(=O)c2cc3c(s2)CN(Cc2ccccc2)C3)cc1	2	-6	-19	7	11	1
O=C1c2cccc3cccc(c23)N1Cc1ccc(F)cc1	17	-7	-1	-1	10	14
